Results published in PubChem BioAssay.
Several values for one entry are separate records, joined by “and”; a condition that tells them apart may be missing. Identical values can stand only once. Inconclusive results are not listed. Activity calls are given as the source filed them. Unless noted, no stated cut-off is given here; in the data, active means inhibition above about 80%; inactive means the rest.

How the values were obtained:
[1] = growth inhibition of DIPG glioma cells, dose response, cell-based, SU-DIPG-XIII, MIPE4.0, CellTiter-Glo, qHTS (AID 1347061; cut-off not given, nearly all actives have AC50 up to about 37 µM;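 further: cells exposed to compound for 48 hours before readout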); conditions: SU-DIPG-XIII viability, CellTiter-Glo ATP luminescence
[2] = growth inhibition of DIPG glioma cells, dose response, cell-based, JHH-DIPG-1, MIPE4.0, CellTiter-Glo, qHTS (AID 1347062; cut-off not given, nearly all actives have AC50 up to about 27 µM;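 further: cells exposed to compound for two days before readout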); conditions: JHH-DIPG-1 viability, CellTiter-Glo ATP luminescence
[3] = growth inhibition of DIPG glioma cells, dose response, cell-based, SU-DIPG-IV, MIPE4.0, CellTiter-Glo, qHTS (AID 1347063; cut-off not given, nearly all actives have AC50 up to about 30 µM;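 further: compound exposure lasted 48 hours before the viability readout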); conditions: SU-DIPG-IV viability, CellTiter-Glo ATP luminescence
[4] = growth inhibition of DIPG glioma cells, dose response, cell-based, SU-DIPG-XIII, MIPE5.0, CellTiter-Glo, qHTS (AID 1347064; cut-off not given, nearly all actives have AC50 up to about 23 µM;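 further: cells exposed to compound for 48 hours before the viability read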); conditions: SU-DIPG-XIII viability, CellTiter-Glo ATP luminescence
[5] = viability loss in pontine glioma line – cell-based, SU-DIPG-XXV, MIPE5.0, CellTiter-Glo, qHTS, dose response (AID 1347065; cut-off not given, nearly all actives have AC50 up to about 26 µM;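 further: cells exposed to compound for 48 hours before ATP readout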); conditions: CellTiter-Glo ATP luminescence
[6] = SU-DIPG-VI glioma cell viability, MIPE4.0 library, CellTiter-Glo luminescence, qHTS (AID 1347066; cut-off not given, nearly all actives have AC50 up to about 30 µM;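 further: cells exposed to compound for 48 hours before readout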); conditions: CellTiter-Glo ATP luminescence
[7] = JHH-DIPG-1 glioma cell viability, MIPE5.0 library, CellTiter-Glo luminescence, qHTS (AID 1347067; cut-off not given, nearly all actives have AC50 up to about 26 µM;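 further: cells exposed to compound for 48 hours before readout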); conditions: JHH-DIPG-1 glioma viability, CellTiter-Glo ATP luminescence
[8] = SU-DIPG-XXV glioma cell viability, MIPE5.0 library, qHTS (AID 1347068; cut-off not given, nearly all actives have IC50 up to about 30 µM;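 further: cells exposed to compound for 48 hours before viability readout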)
[9] = sensitizers of A549 cells to miR-34 induction, primary screen, imaging, A549 dox-inducible miR-34, nuclei and caspase counts (AID 1347080;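 active means compounds whose cell count with miR-34 switched on is under 0.7 times the count with it off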); conditions: A549 miR-34 inducible, Hoechst nuclei count, 48 h
[10] = modifiers of HSF1 nuclear foci, imaging, Selleck Cancer Library (AID 1347162; in the data active means plate-normalised HSF1 focus index below about 0.46); conditions: human cells, at 10 µM; SSMD: measured here: HSF1 foci SSMD mean; cell count: measured here: cell number; plate-normalised HSF1 focus index: stronger effect = lower value
[11] = survival rescue of mitochondrial mutant cells in low glucose, primary screen, MELAS cybrids, Rieske KO mouse fibroblasts, CellTiter-Glo (AID 1508586;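 active means mean z-score across replicates of 1.96 or higher in either the MELAS or the Rieske mutant cell line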;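 further: z relative to plate mean and SD of compound and empty wells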)
[12] = LFS_MB_P medulloblastoma growth inhibition, cell-based, chromothripsis tumors, cisplatin or BGB combos (AID 1671449); conditions: LFS_MB_P medulloblastoma cells;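 further: cells exposed for 96 hours; 0% = vehicle DMSO and 100% = killing by high DMSO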
[13] = HDN33 neuroblastoma growth inhibition, cell-based, chromothripsis tumors, cisplatin or BGB combos (AID 1671450); conditions: HDN33 neuroblastoma cells, stronger effect = higher value;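 further: cells exposed to compound for four days; 0% = vehicle DMSO and 100% = cell killing by high DMSO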
[14] = ICB984 medulloblastoma cell growth inhibition, synergistic combos for chromothripsis tumors, cisplatin or BGB combos (AID 1671451; call rule not given here;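 further: cells exposed for 96 hours before readout; 0% = vehicle DMSO and 100% = killing by high DMSO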); conditions: ICB984 medulloblastoma cells, drug combinations, stronger effect = higher value
[15] = LFS_MB_1R medulloblastoma cell growth inhibition, synergistic combos for chromothripsis tumors, cisplatin or BGB combos (AID 1671452); conditions: LFS_MB_1R medulloblastoma cells, stronger effect = higher value;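 further: cells exposed for 96 hours before readout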
[16] = HTB85 osteosarcoma cell growth inhibition, synergistic combos for chromothripsis tumors, BGB or cisplatin IC20 combos (AID 1671453); conditions: HTB85 osteosarcoma cells, drug combinations, at 0.5 µM, stronger effect = higher value;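 further: cells exposed for 96 hours before readout; 0% = vehicle DMSO and 100% = high DMSO killing control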
[17] = measured here: combination with BGB IC40, at 0.05 µM

In the case of `Nc1ccccc1NC(=O)c1ccc(CNC(=O)OCc2cccnc2)cc1`, the AC50 [1] was 14.8 µM (active), the AC50 [2] was 4.69 µM (active) and the AC50 [3] was 1.32 µM (active). For the same molecule, the AC50 [4] was 3.32 µM (active), the AC50 [5] was 2.35 µM (active) and the AC50 [6] was 3.72 µM (active). For the same molecule, the AC50 [7] was 2.95 µM (active), the IC50 [8] was 5.25 µM (active) and the fold change ([9]; stronger effect = lower value, cell number ratio, induced over uninduced) was 0.935 (inactive) and 1.04 (inactive). For the same molecule, the fold change ([9]; measured here: relative caspase fold change +Dox/-Dox) was 1.69 and 0.81, the cell count ([9]; measured here: total cells with miR-34 induction, stronger effect = lower value) was 3300 and 2250 and the cell count ([9]; measured here: total cells without miR-34 induction) was 3530 and 2180. For the same molecule, the SSMD [10] was 2.19, the cell count [10] was 6960 and the plate-normalised HSF1 focus index [10] was 1.11 (inactive). The z-score ([11]; MELAS cybrid survival, CellTiter-Glo 48 h, stronger effect = higher value) was -0.681 (inactive), the z-score ([11]; Rieske KO mouse fibroblast survival, CellTiter-Glo 72 h) was -1.12 and the inhibition ([12]; at 0.5 µM, stronger effect = higher value) was 20.5% (inactive) and 31.3% (inactive). The inhibition ([12]; measured here: combination with BGB IC20, at 0.005 µM) was 9.17% and -14%, the inhibition ([12]; measured here: combination with BGB IC40, at 0.005 µM) was -20.6% and -27.1% and the inhibition [12, 17] was -4.42% and -24.6%. The inhibition ([12]; measured here: combination with cisplatin, at 0.5 µM, stronger effect = higher value) was 46.4% and 85.2%, the inhibition ([12]; measured here: combination with cisplatin, at 5 µM, stronger effect = higher value) was 118% and 115% and the inhibition ([13]; BGB combo, at 5 µM) was 97.1% and 92.4%. The inhibition ([13]; at 0.5 µM) was 44% (inactive) and 41% (inactive), the inhibition ([13]; cisplatin combo, at 5 µM) was 99.7% and 97% and the inhibition ([13]; measured here: with BGB IC20 combination, at 0.5 µM) was 39.9% and 34.6%. For the same molecule, the inhibition ([13]; measured here: with cisplatin IC20 combination, at 0.5 µM) was 48.7% and 57.6%, the inhibition ([13]; single agent, at 5 µM) was 99.3% and 93.9% and the inhibition ([14]; BGB IC20 combo, at 0.005 µM) was 36.5% and 11%. For the same molecule, the inhibition ([14]; BGB IC40 combo, at 0.005 µM) was 24.4% and 20.7%, the inhibition ([14]; BGB IC40 combo, at 0.05 µM) was 97.8% and 93% and the inhibition ([14]; at 0.5 µM) was -31.6% (inactive) and -19.6% (inactive). The inhibition ([14]; cisplatin combo, at 0.05 µM) was 97.7% and 92.8%, the inhibition ([14]; cisplatin combo, at 0.5 µM) was -49.4% and -14.7% and the inhibition ([14]; cisplatin combo, at 5 µM) was 10.2% and -21.6%. For the same molecule, the inhibition ([14]; measured here: 5 uM single agent, at 5 µM) was 20% and -23%, the inhibition ([15]; at 0.5 µM) was 61% (inactive) and 41.3% (inactive) and the inhibition [15, 17] was -9.37% and -18.3%. The inhibition ([15]; measured here: combination with cisplatin, at 0.5 µM) was 79.3% and 71.8%, the inhibition ([15]; measured here: combination with cisplatin, at 5 µM) was 96.9% and 96.1% and the inhibition [16] was 57.3% (inactive) and 32.6% (inactive).
